Reference: PubChem BioAssay (NCATS)
Results filed as inconclusive are left out. Activity calls are given as the source filed them. Unless noted, the call rests on the fitted dose curve; in most records, active means well fitted curve in the direction sought with a large enough effect; inconclusive means small, poorly fitted or top-dose-only effect, or another doubt; inactive means no such curve, though single readings can be large; an effect the other way counts as inactive or inconclusive.

Tests used:
[1] = Cell Viability - BJ (AID 421; calls by dose curve;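 further: potency means the concentration at half of the fitted maximal effect; cells exposed to compound for 40 hours at 37 °C before readout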); settings: BJ fibroblast viability, qHTS
Summary of the method: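 Cytotoxicity in human BJ foreskin fibroblasts is scored as loss of cellular ATP after a 40-hour exposure, measured by luciferase luminescence. Controls are DMSO and 100 uM tamoxifen.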

[2] = Cell Viability - Jurkat (AID 426;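 active means dose-dependent loss of cell ATP signal giving a full or clear fitted curve, ranked by lower potency value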;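 further: potency means the concentration at half of the fitted maximal effect; cells exposed to compound for 40 hours at 37 °C before ATP read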); settings: qHTS
Summary of the method: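 Cytotoxicity taken as drop in cellular ATP (CellTiter-Glo luminescence, 20 min room temperature) after 40 hr, 37C treatment of 5000 Jurkat Clone E6-1 cells per well; concentration-response fitted with Hill equation for AC50.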

[3] = Cell Viability - Hek293 (AID 427;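 active means compounds whose dose-response curve shows a full or clear partial loss of cell viability, called from curve shape rather than a numeric limit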;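 further: potency means the concentration at half of the fitted maximal effect; cells exposed to compound for 40 hours at 37 °C before reading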); settings: qHTS
Summary of the method: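 qHTS, human embryonic kidney (adenovirus-transformed) cells; 40 hr cpd, 37 °C; CellTiter-Glo ATP luminescence. Norm: DMSO = 0, 100 uM tamoxifen = 100% inhibition. Hill-fit AC50.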

[4] = Cell Viability - HepG2 (AID 433; calls by dose curve;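 further: potency means the concentration at half of the fitted maximal effect; potency for ATP loss meaning cytotoxicity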); settings: qHTS
Summary of the method: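 ATP luminescence (CellTiter-Glo) after 40 h compound exposure, 37 °C, HepG2, 1500 cells/well, complete medium. Normalized: DMSO = basal, 100 uM tamoxifen = 100% inhibition. AC50 via standard Hill equation.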

[5] = Cell Viability - MRC5 (AID 434; calls by dose curve;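 further: potency means the concentration at half of the fitted maximal effect; cells exposed to compound for 40 hours at 37 °C; potency reflects cytotoxicity seen as loss of intracellular ATP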); settings: MRC5 lung fibroblast viability, qHTS
Summary of the method: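 Decrease in intracellular ATP, quantified by luciferase light output, reflects compound toxicity toward MRC5 cells exposed for 40 hr in complete culture medium. Concentration-response curves, scaled between DMSO and 100 uM tamoxifen, gave AC50 values.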

[6] = Cell Viability - SK-N-SH (AID 435; calls by dose curve; further: potency means the concentration at half of the fitted maximal effect); settings: SK-N-SH neuroblastoma cell viability qHTS
Summary of the method: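 CellTiter-Glo ATP luminescence, 20 min RT read; cells pre-plated 5 hr, compound 40 hr at 37 °C, 1500 cells/well, complete medium. Normalized DMSO = 0, 100 uM tamoxifen = 100% inhibition; Hill-fit AC50.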

[7] = molecular target: Mitogen-activated protein kinase 10 (Mus musculus) (UniProt Q61831); test: JNK3 AlphaScreen Assay (AID 530; active means well fitted curve in either direction with a large enough effect, not every such curve was filed as active;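 further: kinase came from lysate of stimulated human HepG2 cells; signal reports phosphorylation of biotinylated GST-cJun 1-79 at Ser73 with 10 µM ATP; on the % scale 0 is the no-effect control and ±100 the full control effect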)
Summary of the method: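 Phosphorylation of biotinylated GST-cJun(1-79) at Ser73 is measured by AlphaScreen proximity luminescence. Enzyme is JNK3 in HepG2 lysates activated with interleukin-1beta and tumor necrosis factor alpha; ATP is 10 uM final.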

[8] = Cell Viability - N2a (AID 540); settings: N2a mouse neuroblastoma cell viability; activity change, negative = cytotoxicity: at 92.2 µM (top of the series);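 further: plate controls were DMSO alone for no effect and tamoxifen control for full effect; nearly all actives have a fitted effect of over 45% in size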
Summary of the method: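 CellTiter-Glo ATP luminescence, read 20 min after reagent at room temperature, reported viability following 40 h compound treatment at 37 °C. N2a mouse neuroblastoma cells seeded 1500/well; Hill equation gave AC50.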

[9] = Cell Viability - NIH 3T3 (AID 541); settings: NIH 3T3 cell viability, qHTS; activity change, negative = cytotoxicity: at 92.2 µM (top of the series);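 further: plate controls were DMSO alone for no effect and tamoxifen positive control for full effect; nearly all actives have a fitted effect of over 25% in size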
Summary of the method: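 Intracellular ATP (CellTiter-Glo luminescence, 20 min at room temperature) measured after 40 hr compound exposure at 37 °C of 1000 NIH 3T3 mouse fibroblasts/well in complete medium; AC50 derived by Hill-equation modelling of qHTS concentration-response curves.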

[10] = Cell Viability - HUV-EC-C (AID 542); further: on the % scale 0 is the no-effect control and ±100 the full control effect; nearly all actives have a fitted effect of over 35% in size
Summary of the method: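 CellTiter-Glo luminescence measured ATP loss in HUV-EC-C cells (1000/well) after 40 hr compound exposure at 37 °C, in complete culture medium. Concentration-response data were Hill-fitted to give AC50.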

[11] = Cell Viability - H-4-II-E (AID 543); further: on the % scale 0 is the no-effect control and ±100 the full control effect; nearly all actives have a fitted effect of over 35% in size
Summary of the method: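 CellTiter-Glo luminescence (intracellular ATP) measured after 40 h compound exposure at 37 °C in H-4-II-E rat hepatoma cells seeded at 1500/well. Values are AC50s fitted with the standard Hill equation.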

[12] = Cell Viability - SH-SY5Y (AID 544); settings: SH-SY5Y neuroblastoma cell viability; viability change, negative = cytotoxic: at 92.2 µM (top of the series); further: nearly all actives have a fitted effect of over 55% in size
Summary of the method: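 Cytotoxicity measured via ATP-dependent luciferase luminescence (CellTiter-Glo) following 40 h, 37 °C exposure of 1500 SH-SY5Y cells per well. Concentration-response data were fitted with the standard Hill equation to give AC50.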

[13] = Cell Viability - Renal Proximal Tubule (AID 545); settings: renal proximal tubule cells viability, primary cells of rat origin; activity change, negative = cytotoxicity: at 91.7 µM (top of the series); further: nearly all actives have a fitted effect of over 40% in size
Summary of the method: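 Rat kidney proximal tubule cells, freshly isolated; 1000 cells/well, 5 hr settle, compound 40 hr 37 °C. CellTiter-Glo 20 min RT, luminescence read. AC50 by standard Hill fit.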

[14] = Cell Viability - Mesenchymal (AID 546); settings: mesenchymal cells viability, qHTS; activity change, negative = cytotoxicity: at 91.7 µM (top of the series);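 further: cells exposed to compound for 40 hours before reading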
Summary of the method: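 In this qHTS cytotoxicity format, glomerulus-derived human mesenchymal kidney cells received compound for 40 hr, then luciferase-based ATP quantitation. Concentration-response data were fitted with the Hill equation.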

[15] = Cellular Toxicity (caspase-3) HepG2 (AID 654);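 further: cells exposed to compound for 16 hours before reading; 0% = DMSO alone and 100% = caspase signal from 100 µM tamoxifen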
Summary of the method: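 Caspase 3/7 activation is measured as a luminescence increase (aminoluciferin substrate) after 16 h compound exposure of human hepatocarcinoma HepG2 cells. AC50 values are Hill fits, scaled between DMSO baseline and 100 uM tamoxifen stimulation.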

[16] = Cellular Toxicity (caspase-3) Jurkat (AID 655); settings: Jurkat caspase-3 activation, luminescence; caspase-3 activation: at 92.2 µM (top of the series), DMSO = 0%, tamoxifen = 100%;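 further: cells exposed to compound for 16 h at 37 °C before reading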
Summary of the method: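 Luminescent caspase-3/7 readout (aminoluciferin substrate cleavage) in human T-cell leukemia Jurkat cells after 16 hr compound exposure. Concentration-response normalized to DMSO and 100 uM tamoxifen; AC50 by standard Hill equation.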

[17] = Cellular Toxicity (caspase-3) HUV-EC-C (AID 656)
Summary of the method: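 Luminescent caspase-3/7 activation (aminoluciferin substrate cleavage) in HUV-EC-C cells after 16 hr compound exposure, 37°C. Signal normalized to DMSO basal and 100 uM tamoxifen as 100%; AC50 from concentration-response fitted with the Hill equation.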

[18] = Cellular Toxicity (caspase-3) BJ (AID 658); settings: Potency: caspase-3 activation;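 further: cells exposed to compound for 16 hours; 0% = DMSO basal and 100% = 10 µM staurosporine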
Summary of the method: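 Plated BJ cells (1000/well) rested 5 hr, received compound for 16 hr at 37 °C, then Caspase-Glo 3/7 reagent for 1 hr at room temperature before luminescence reading.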

[19] = Cellular Toxicity (caspase-3) MRC-5 (AID 659);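 further: 0% = DMSO basal and 100% = 10 µM staurosporine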
Summary of the method: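 Apoptosis readout in MRC-5 cells: luciferase light generated after caspase 3/7 cleaves a peptide-aminoluciferin substrate, measured post 16 hr compound incubation at 37 °C.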

[20] = Cellular Toxicity (caspase-3) Mesangial (AID 660); settings: mesangial cells, normalized: DMSO 0%, 100 µM tamoxifen 100%; at 91.7 µM (top of the series);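 further: combined caspase 3 and 7 activity read by Caspase-Glo luminescence; cells exposed to compound for 16 h before the caspase read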
Summary of the method: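 Caspase 3/7 activation measured by Caspase-Glo 3/7 luminescence (20 min, room temperature) following 16 h exposure of mesangial cells (1000/well); AC50 from Hill-equation fit, normalized to DMSO and 100 uM tamoxifen.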

[21] = Cellular Toxicity (caspase-3) SK-N-SH (AID 661); settings: SK-N-SH caspase-3 activation, qHTS; caspase-3 activation: at 91.7 µM (top of the series), DMSO as zero, staurosporine as full;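 further: cells exposed to compound for 16 hours; 0% = DMSO basal and 100% = 10 µM staurosporine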
Summary of the method: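 Caspase 3/7 activation was read by luminogenic substrate cleavage after 16 hour treatment of SK-N-SH cells. Signal was scaled between DMSO and 10 uM staurosporine, and concentration-response data were fitted with the Hill equation for AC50.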

[22] = Cellular Toxicity (caspase-3) H-4-II-E (AID 663); settings: H-4-II-E rat hepatoma; Potency: caspase-3 activation; caspase-3 activation: at 92.2 µM (top of the series), scaled: DMSO 0%, 100 µM tamoxifen 100%;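 further: cells exposed to compound for 16 hr before readout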
Summary of the method: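 Caspase 3/7 activation measured in H-4-II-E cells in complete culture medium after 16 hr treatment at 37 °C, using luciferase-coupled substrate readout; AC50 values come from Hill-equation fits of normalized concentration-response data.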

[23] = Cellular Toxicity (caspase-3) Hek293 (AID 664); settings: HEK293 caspase-3 activation, DMSO = 0%, 100 µM tamoxifen = 100%; at 92.2 µM (top of the series);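 further: cells exposed to compound for 16 h at 37 °C before readout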
Summary of the method: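 Concentration-response qHTS: caspase 3/7 activation measured by luminescent aminoluciferin substrate cleavage after 16 h compound exposure of Hek 293 cells. AC50 from Hill equation, with DMSO as basal and 100 uM tamoxifen as 100%.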

[24] = Cellular Toxicity (caspase-3) N2a (AID 665); settings: Potency: caspase-3 activation;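 further: compound exposure lasted 16 h at 37 °C before readout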
Summary of the method: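 Caspase-3/7 activation measured as luminescence from Caspase-Glo reagent (1 h, room temperature) after 16 h compound exposure of mouse N2a cells. AC50 values from Hill-equation concentration-response, scaled between DMSO and 10 uM staurosporine.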

[25] = Cellular Toxicity (caspase-3) NIH 3T3 (AID 666);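 further: 0% = DMSO basal and 100% = 100 µM tamoxifen stimulation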
Summary of the method: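 Caspase-Glo 3/7 luminescence reported caspase activation in 1000 NIH 3T3 cells/well after 16 h compound exposure at 37 C. DMSO set basal and 100 uM tamoxifen set 100% stimulation; concentration-response modeled with the Hill equation for AC50.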

[26] = Cellular Toxicity (caspase-3) Renal Proximal Tubule (AID 667);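 further: cells exposed to compound for 16 hours at 37 °C before detection; 0% = DMSO basal and 100% = 10 µM staurosporine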
Summary of the method: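 Luminescent caspase 3/7 signal from peptide-aminoluciferin cleavage measures apoptosis in freshly isolated rat kidney proximal tubule cells after 16 h compound exposure. Concentration-response data are normalized to DMSO and 10 uM staurosporine, and AC50 values come from Hill equation fits.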

[27] = molecular target: Cytochrome P450 3A4 (Homo sapiens) (UniProt P08684); test: qHTS Assay for Inhibitors and Substrates of Cytochrome P450 3A4 (AID 884); further: on the % scale 0 is the no-effect control and ±100 the full control effect; nearly all actives have a fitted effect of over 50% in size
Chain of Cytochrome P450 3A4 (Homo sapiens) (P08684 whole entry, looked up): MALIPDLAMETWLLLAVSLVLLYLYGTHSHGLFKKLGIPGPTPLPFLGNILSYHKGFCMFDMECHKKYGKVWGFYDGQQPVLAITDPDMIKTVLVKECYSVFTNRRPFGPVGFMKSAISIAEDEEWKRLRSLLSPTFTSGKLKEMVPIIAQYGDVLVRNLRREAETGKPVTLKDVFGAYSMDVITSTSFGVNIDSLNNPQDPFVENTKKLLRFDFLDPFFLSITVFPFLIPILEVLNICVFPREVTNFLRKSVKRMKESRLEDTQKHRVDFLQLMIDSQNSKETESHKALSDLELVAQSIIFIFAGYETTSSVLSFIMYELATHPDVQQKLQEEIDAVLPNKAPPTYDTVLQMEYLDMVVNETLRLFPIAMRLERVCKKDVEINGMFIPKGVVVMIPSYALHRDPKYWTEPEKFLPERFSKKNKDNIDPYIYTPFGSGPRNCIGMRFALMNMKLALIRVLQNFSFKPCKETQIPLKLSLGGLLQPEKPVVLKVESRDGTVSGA
Summary of the method: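 Luminescent readout of luciferin produced by CYP3A4 (20 nM) dealkylation of Luciferin-PPXE, 25 uM (its KM). NADPH-driven reaction ran 60 min at RT after 10 min compound preincubation; data scaled to 57 uM ketoconazole as 100% inhibition.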

[28] = Cell Viability - LYMP2-001 (AID 921);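 further: 0% = DMSO only and full inhibition = tetraoctylammonium bromide control wells; nearly all actives have a fitted effect of over 70% in size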
Summary of the method: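 CellTiter-Glo luminescence (intracellular ATP) after 24 hr compound exposure at 37 C, 2500 lymphoblastoid cells/well in complete medium. AC50 fitted with standard Hill equation; tetraoctylammonium bromide positive control.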

[29] = MultiTox-Fluor Cytotoxicity Assay - LYMP1-001 - Dead Cells (AID 946)
Summary of the method: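 Seed 2500 LYMP1-001 cells/well, incubate 5 hr at 37 C; add compound, 16 hr at 37 C; add MultiTox-Fluor reagent, 60 min RT; read dead-cell fluorescence Ex/Em=485/520. Normalize to DMSO and 15 uM tetraoctylammonium bromide.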

[30] = MultiTox-Fluor Cytotoxicity Assay - LYMP1-001 - Live Cells (AID 947);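 further: 0% = DMSO only and full inhibition = tetraoctylammonium bromide control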
[31] = Cell Viability - LYMP1-002 - Assay at 16 hr (AID 948);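 further: 0% = DMSO alone and full effect = 92 µM tetraoctylammonium bromide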
Summary of the method: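 LYMP1-002 human lymphoblastoid cells, 2500/well; 5 hr 37 C; cpd 16 hr 37 C; CellTiter-Glo 30 min RT; luminescence (ATP). Concentration-response, Hill-fit AC50. Pos ctrl tetraoctylammonium bromide.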

[32] = MultiTox-Fluor Cytotoxicity Assay - LYMP1-002 - Live Cells (AID 955);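 further: cells exposed to compound for 16 hours; on the % scale 0 is the no-effect control and ±100 the full control effect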
Summary of the method: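 After 16 h compound exposure at 37 C, live LYMP1-002 lymphoblastoid cells (2500/well) were quantified by cleavage of cell-permeant GF-AFC substrate, read at 405/510 nm after 60 min. Concentration-response fitted with Hill equation for AC50.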

[33] = MultiTox-Fluor Cytotoxicity Assay - LYMP1-003 - Dead Cells (AID 961); further: nearly all actives have a fitted effect of over 70% in size
Summary of the method: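 LYMP1-003 lymphoblastoid, 2500 cells/well, 5 hr settle then 16 hr cpd at 37 C; MultiTox-Fluor reagent 60 min RT; Ex/Em 485/520 dead-cell signal; norm. DMSO = 0%, 15 uM tetraoctylammonium bromide = 100%; Hill AC50.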

[34] = MultiTox-Fluor Cytotoxicity Assay - LYMP1-003 - Live Cells (AID 962);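 further: cells exposed to compound for 16 hours at 37 °C; 0% = DMSO only and full loss = 92 µM tetraoctylammonium bromide; cytotoxic hits lower the live-cell protease signal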
Summary of the method: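 Live-cell protease activity (GF-AFC substrate, 405/510 nm, 60 min at room temperature) after 16 h, 37 C compound exposure of human lymphoblastoid LYMP1-003 cells; concentration-response fitted to the Hill equation for AC50.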

[35] = Cell Viability - LYMP1-003 - Assay at 24 hr (AID 963);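 further: plate controls were DMSO only for no effect and tetraoctylammonium bromide positive control for full effect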
Summary of the method: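 Concentration-response qHTS: ATP loss measured by CellTiter-Glo luminescence after 24 h compound exposure at 37 C. Cells were LYMP1-003 human lymphoblastoid, 2500 per well. AC50 derived via standard Hill equation modeling.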

[36] = Cell Viability - LYMP1-003 - Assay at 40 hr (AID 964); further: on the % scale 0 is the no-effect control and ±100 the full control effect; nearly all actives have a fitted effect of over 60% in size
Summary of the method: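 Viability is taken as cellular ATP, read by CellTiter-Glo luminescence after 40 h of compound exposure at 37 C. Cells: human lymphoblastoid line LYMP1-003 at 2500/well; AC50 values derived by Hill-equation fitting of concentration-response data.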

[37] = Cell Viability - LYMP2-003 (AID 965);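 further: cells exposed to compounds for 24 h before reading; 0% = DMSO only and full effect = 92 µM tetraoctylammonium bromide; nearly all actives have a fitted effect of over 50% in size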
Summary of the method: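 CellTiter-Glo luminescence (cellular ATP) after 24 h compound exposure at 37 C in complete medium; 2500 cells/well, 5 h settling beforehand. Concentration-response fitted to standard Hill equation for AC50. Tetraoctylammonium bromide served as positive control.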

O=C(OCC(COC(=O)c1ccccc1)(COC(=O)c1ccccc1)COC(=O)c1ccccc1)c1ccccc1
inactive: Potency [1] > 92 µM | Potency [2] > 92 µM | Potency [3] > 92 µM | Potency [4] > 92 µM | Potency [5] > 92 µM | Potency [6] > 92 µM | Potency [7] | Potency [8] | Potency [9] | Potency [10] | Potency [11] | Potency [12] | Potency [13] | Potency [14] | Potency [15] | Potency [16] | Potency [17] | Potency [18] | outcome [19] | caspase-3 activation [20] -0.308% | caspase-3 activation [21] -0.121% | caspase-3 activation [22] -0.12% | caspase-3 activation [23] 2.36% | Potency [24] | Potency [25] | outcome [26] | Potency [27] | Potency [28] | Potency [29] | Potency [30] | Potency [31] | Potency [32] | Potency [33] | Potency [34] | Potency [35] | Potency [36] | Potency [37]
